The full data set covers some 7,900 targets. This sample favours those with a hit. About 0.6% of all pairs of compound and target were hits. Values without a mark were called inactive.
Tests used:
Assay in all cases: log2 fold change, soluble protein after heating vs DMSO (PISA); higher = thermal stabilisation; K562 cells, 10 uM, 30 min; active = over 0.2 and 3.5 SD of the protein, either way, in both replicates (recomputed)
[1] = compound: CS(=O)(=O)c1ccc(-c2cnc(N)c(C(=O)Nc3ccccc3)n2)cc1
Procedure, shortened: (§1)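 Aliquots of K562 cells (2×10^6 cells/mL) treated with 10 μM compound for 30 min were heated for 3 min over 48°C-58°C. After pooling and extraction in PBS with 0.5% NP-40 at 4°C, soluble protein from a 21,000xg, 90 min spin was quantified by TMTpro 16plex LC-MS/MS with channel sums equalised. Thermal stability is expressed against control samples, from duplicates, as a log2 fold change.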

crizotinib = compound: C[C@@H](Oc1cc(-c2cnn(C3CCNCC3)c2)cnc1N)c1c(Cl)ccc(F)c1Cl [crizotinib]
Procedure, shortened: as §1

[2] = compound: C[C@@H]1COCCN1C2=NC(=NC(=C2)C3(CC3)S(=O)(=O)C)C4=C5C=CNC5=CC=C4
Procedure, shortened: as §1

[3] = compound: C[C@H](C1=CC=C(C=C1)C(=O)NC2=C3C=CNC3=NC=C2)N
Procedure, shortened: as §1

duvelisib = compound: C[C@H](Nc1ncnc2nc[nH]c12)c1cc2cccc(Cl)c2c(=O)n1-c1ccccc1 [duvelisib]
Procedure, shortened: as §1

gandotinib = compound: Cc1cc(Nc2cc(CN3CCOCC3)c3nc(C)c(Cc4ccc(Cl)cc4F)n3n2)n[nH]1 [gandotinib]
Procedure, shortened: as §1

tozasertib = compound: Cc1cc(Nc2cc(N3CCN(C)CC3)nc(Sc3ccc(NC(=O)C4CC4)cc3)n2)n[nH]1 [tozasertib]
Procedure, shortened: as §1

[4] = compound: Cc1cc(SCc2sc(-c3ccc(C(F)(F)F)cc3)nc2C)ccc1OCC(=O)O
Procedure, shortened: as §1

doramapimod = compound: Cc1ccc(-n2nc(C(C)(C)C)cc2NC(=O)Nc2ccc(OCCN3CCOCC3)c3ccccc23)cc1 [doramapimod]
Procedure, shortened: as §1

ispinesib = compound: Cc1ccc(C(=O)N(CCCN)[C@@H](c2nc3cc(Cl)ccc3c(=O)n2Cc2ccccc2)C(C)C)cc1 [ispinesib]
Procedure, shortened: as §1

bafetinib = compound: Cc1ccc(NC(=O)c2ccc(CN3CC[C@H](N(C)C)C3)c(C(F)(F)F)c2)cc1Nc1nccc(-c2cncnc2)n1 [bafetinib]
Procedure, shortened: as §1

[5] = compound: Cc1cccc(CC(=O)N2CCc3c2ccc(-c2cn(C)c4ncnc(N)c24)c3F)n1
Procedure, shortened: as §1

nilotinib = compound: Cc1cn(-c2cc(NC(=O)c3ccc(C)c(Nc4nccc(-c5cccnc5)n4)c3)cc(C(F)(F)F)c2)cn1 [nilotinib]
Procedure, shortened: as §1

[6] = compound: Cc1nc(Nc2n[nH]c3c2CN(C(=O)N[C@H](CN(C)C)c2ccccc2)C3(C)C)c2sccc2n1
Procedure, shortened: as §1

dasatinib = compound: Cc1nc(Nc2ncc(C(=O)Nc3c(C)cccc3Cl)s2)cc(N2CCN(CCO)CC2)n1 [dasatinib]
Procedure, shortened: as §1

[7] = compound: Cc1ncc(-c2ccnc(Nc3ccc(S(C)(=O)=O)cc3)n2)n1C(C)C
Procedure, shortened: as §1

[8] = compound: Cn1cc(-c2ccc3c(c2)CCN3C(=O)Cc2cccc(C(F)(F)F)c2)c2c(N)ncnc21
Procedure, shortened: as §1

[9] = compound: Cn1cc(-c2ccc3nnc(C(F)(F)c4ccc5ncccc5c4)n3n2)cn1
Procedure, shortened: as §1

tipifarnib = compound: Cn1cncc1[C@@](N)(c1ccc(Cl)cc1)c1ccc2c(c1)c(-c1cccc(Cl)c1)cc(=O)n2C [tipifarnib]
Procedure, shortened: as §1

mubritinib = compound: FC(F)(F)c1ccc(/C=C/c2nc(COc3ccc(CCCCn4ccnn4)cc3)co2)cc1 [mubritinib]
Procedure, shortened: as §1

Sequence of UniProt O43819 (O43819 whole entry, looked up): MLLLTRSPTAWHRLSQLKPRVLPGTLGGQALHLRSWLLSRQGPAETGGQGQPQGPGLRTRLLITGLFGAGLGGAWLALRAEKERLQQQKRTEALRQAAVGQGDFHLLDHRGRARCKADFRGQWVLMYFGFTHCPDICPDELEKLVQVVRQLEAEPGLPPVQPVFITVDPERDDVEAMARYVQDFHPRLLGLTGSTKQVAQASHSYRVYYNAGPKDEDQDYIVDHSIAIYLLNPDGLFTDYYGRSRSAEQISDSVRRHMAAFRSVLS
Sequence of UniProt Q8WZA2 (Q8WZA2 whole entry, looked up): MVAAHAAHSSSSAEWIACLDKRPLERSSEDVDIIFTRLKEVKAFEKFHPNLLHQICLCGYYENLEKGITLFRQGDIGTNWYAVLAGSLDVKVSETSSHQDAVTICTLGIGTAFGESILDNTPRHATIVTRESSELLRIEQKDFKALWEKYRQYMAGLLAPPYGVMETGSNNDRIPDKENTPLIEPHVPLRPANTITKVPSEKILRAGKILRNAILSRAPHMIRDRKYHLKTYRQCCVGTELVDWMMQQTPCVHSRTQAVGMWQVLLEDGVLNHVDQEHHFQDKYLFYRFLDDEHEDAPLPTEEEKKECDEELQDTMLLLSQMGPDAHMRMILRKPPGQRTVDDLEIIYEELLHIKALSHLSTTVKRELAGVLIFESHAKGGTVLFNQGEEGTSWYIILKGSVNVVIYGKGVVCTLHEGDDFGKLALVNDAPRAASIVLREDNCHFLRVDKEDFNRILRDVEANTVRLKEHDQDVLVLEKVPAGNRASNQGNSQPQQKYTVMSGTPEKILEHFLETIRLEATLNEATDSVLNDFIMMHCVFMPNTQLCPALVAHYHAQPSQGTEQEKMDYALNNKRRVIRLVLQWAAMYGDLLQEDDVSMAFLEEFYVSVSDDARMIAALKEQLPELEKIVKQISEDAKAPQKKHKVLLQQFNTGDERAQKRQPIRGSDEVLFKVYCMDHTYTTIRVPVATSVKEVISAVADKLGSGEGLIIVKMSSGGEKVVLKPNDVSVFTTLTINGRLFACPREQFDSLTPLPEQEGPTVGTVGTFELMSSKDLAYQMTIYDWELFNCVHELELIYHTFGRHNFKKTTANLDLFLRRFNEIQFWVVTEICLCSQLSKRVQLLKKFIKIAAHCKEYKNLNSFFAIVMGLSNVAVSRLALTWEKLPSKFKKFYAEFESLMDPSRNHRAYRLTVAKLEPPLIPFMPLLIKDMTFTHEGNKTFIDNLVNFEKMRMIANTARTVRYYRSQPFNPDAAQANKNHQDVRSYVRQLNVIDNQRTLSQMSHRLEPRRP
Sequence of UniProt P49756 (P49756 whole entry, looked up): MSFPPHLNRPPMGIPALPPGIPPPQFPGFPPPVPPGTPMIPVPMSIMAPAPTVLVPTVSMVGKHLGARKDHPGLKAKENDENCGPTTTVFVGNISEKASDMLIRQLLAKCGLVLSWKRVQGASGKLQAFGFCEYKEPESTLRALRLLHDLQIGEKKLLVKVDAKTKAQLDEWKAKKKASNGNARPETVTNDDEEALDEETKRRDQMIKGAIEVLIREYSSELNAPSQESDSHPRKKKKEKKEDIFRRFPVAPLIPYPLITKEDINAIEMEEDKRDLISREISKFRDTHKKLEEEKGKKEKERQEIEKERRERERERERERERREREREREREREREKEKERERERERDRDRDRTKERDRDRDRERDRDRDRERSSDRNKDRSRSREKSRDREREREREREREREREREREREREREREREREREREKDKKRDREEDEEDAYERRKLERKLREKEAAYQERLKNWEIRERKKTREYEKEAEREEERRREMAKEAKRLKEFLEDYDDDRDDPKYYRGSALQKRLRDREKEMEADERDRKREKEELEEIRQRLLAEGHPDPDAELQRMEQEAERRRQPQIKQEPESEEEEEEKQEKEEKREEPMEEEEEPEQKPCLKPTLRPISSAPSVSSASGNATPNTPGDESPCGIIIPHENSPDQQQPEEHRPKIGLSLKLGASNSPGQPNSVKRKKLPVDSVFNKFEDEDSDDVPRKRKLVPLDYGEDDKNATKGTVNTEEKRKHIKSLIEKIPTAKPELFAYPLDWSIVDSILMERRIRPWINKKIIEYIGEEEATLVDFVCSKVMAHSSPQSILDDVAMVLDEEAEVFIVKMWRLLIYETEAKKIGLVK
Sequence of UniProt O75056 (O75056 whole entry, looked up): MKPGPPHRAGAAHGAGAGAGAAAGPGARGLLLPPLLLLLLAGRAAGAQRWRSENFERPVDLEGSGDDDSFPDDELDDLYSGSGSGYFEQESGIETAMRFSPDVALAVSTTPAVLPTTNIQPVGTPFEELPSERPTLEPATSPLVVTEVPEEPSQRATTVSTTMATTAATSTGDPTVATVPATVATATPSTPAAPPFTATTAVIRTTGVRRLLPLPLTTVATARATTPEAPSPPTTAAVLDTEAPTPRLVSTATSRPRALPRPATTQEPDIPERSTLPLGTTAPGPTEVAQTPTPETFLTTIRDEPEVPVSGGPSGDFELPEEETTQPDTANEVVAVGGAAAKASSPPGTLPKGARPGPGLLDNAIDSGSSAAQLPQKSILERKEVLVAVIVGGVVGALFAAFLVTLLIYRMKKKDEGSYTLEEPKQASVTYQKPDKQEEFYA
Sequence of UniProt Q96GF1 (Q96GF1 whole entry, looked up): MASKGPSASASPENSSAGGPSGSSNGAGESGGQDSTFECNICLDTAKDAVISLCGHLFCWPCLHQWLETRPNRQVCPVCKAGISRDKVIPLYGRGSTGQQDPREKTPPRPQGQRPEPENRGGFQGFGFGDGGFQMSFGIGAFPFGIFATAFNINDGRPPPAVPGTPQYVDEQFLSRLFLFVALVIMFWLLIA
Sequence of UniProt Q13796 (Q13796 whole entry, looked up): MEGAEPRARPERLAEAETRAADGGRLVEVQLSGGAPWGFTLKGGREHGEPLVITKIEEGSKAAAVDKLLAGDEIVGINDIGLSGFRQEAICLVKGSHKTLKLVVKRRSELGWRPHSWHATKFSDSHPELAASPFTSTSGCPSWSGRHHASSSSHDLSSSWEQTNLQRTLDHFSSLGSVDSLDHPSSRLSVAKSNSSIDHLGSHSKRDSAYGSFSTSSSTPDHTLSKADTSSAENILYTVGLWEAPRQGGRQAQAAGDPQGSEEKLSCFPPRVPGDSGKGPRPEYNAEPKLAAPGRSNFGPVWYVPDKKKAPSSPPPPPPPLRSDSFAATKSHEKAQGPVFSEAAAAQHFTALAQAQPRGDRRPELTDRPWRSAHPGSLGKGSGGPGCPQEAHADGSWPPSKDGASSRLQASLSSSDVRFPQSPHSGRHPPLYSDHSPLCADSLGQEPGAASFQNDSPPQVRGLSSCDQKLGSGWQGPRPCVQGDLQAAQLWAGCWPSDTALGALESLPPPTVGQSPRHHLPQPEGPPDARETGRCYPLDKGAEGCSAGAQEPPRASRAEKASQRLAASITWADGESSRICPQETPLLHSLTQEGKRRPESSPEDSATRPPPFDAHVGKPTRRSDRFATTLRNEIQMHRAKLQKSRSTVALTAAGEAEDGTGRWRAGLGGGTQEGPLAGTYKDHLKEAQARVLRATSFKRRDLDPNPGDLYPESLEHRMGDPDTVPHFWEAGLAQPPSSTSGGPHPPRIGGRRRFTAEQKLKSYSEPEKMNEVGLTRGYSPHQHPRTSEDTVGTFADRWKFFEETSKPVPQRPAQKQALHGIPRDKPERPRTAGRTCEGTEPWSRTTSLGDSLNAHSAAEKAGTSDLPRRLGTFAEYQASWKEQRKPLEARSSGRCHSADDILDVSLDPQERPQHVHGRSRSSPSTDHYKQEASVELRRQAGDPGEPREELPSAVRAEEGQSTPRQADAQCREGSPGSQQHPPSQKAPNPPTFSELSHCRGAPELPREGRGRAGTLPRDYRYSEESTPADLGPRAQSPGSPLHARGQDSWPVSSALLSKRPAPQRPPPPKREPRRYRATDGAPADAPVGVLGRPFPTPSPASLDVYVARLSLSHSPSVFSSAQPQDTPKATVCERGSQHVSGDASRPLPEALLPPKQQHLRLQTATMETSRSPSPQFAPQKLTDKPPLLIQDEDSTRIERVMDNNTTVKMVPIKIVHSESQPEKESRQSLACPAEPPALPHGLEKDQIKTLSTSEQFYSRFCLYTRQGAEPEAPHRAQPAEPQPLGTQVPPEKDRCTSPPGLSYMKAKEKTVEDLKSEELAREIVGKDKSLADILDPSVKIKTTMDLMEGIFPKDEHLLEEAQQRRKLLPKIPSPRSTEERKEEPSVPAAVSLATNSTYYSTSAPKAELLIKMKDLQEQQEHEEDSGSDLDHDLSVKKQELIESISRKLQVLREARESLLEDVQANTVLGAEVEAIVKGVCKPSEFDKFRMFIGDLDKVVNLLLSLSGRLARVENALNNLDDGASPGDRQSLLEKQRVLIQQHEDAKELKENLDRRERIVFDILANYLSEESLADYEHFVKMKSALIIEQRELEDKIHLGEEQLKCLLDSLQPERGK
Sequence of UniProt P18754 (P18754 whole entry, looked up): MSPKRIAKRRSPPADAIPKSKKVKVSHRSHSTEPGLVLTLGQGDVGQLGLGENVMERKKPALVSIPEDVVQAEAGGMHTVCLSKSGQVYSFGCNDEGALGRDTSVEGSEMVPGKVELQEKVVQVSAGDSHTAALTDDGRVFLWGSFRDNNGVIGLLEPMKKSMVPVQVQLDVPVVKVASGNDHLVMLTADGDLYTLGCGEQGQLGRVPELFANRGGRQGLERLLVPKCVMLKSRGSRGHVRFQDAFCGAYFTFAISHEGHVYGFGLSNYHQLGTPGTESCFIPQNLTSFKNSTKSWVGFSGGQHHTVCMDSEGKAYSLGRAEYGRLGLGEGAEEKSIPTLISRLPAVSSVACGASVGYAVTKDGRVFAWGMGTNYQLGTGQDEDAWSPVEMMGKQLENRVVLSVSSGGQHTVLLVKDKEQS
Sequence of UniProt Q5VUM1 (Q5VUM1 whole entry, looked up): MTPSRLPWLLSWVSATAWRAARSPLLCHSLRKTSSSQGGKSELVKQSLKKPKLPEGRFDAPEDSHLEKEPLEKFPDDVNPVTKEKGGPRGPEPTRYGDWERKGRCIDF
Sequence of UniProt Q9BWJ5 (Q9BWJ5 whole entry, looked up): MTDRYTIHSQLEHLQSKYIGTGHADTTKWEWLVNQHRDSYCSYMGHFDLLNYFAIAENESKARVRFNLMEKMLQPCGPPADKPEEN

| Target | log2 fold change [1] | log2 fold change (crizotinib) | log2 fold change [2] | log2 fold change [3] | log2 fold change (duvelisib) | log2 fold change (gandotinib) | log2 fold change (tozasertib) | log2 fold change [4] | log2 fold change (doramapimod) | log2 fold change (ispinesib) | log2 fold change (bafetinib) | log2 fold change [5] | log2 fold change (nilotinib) | log2 fold change [6] | log2 fold change (dasatinib) | log2 fold change [7] | log2 fold change [8] | log2 fold change [9] | log2 fold change (tipifarnib) | log2 fold change (mubritinib) |
| --- | --- | --- | --- | --- | --- | --- | --- | --- | --- | --- | --- | --- | --- | --- | --- | --- | --- | --- | --- | --- |
| SCG3 (UniProt Q8WXD2) | -0.069 | 0.074 | -0.089 | -0.109 | 0 | -0.101 | 0.075 | -0.194 | 0.124 | 0.171 | 0.075 | -0.027 | 0.172 | -0.098 | 0.151 | -0.032 | 0.147 | -0.037 | 0.044 | -0.01 |
| SLC12A9 (UniProt Q9BXP2) | -0.071 | -0.315 (active) | -0.022 | 0.016 | -0.038 | -0.16 | 0.001 | -0.074 | -0.012 | -0.713 (active) | -0.088 | 0.023 | -0.069 | 0.05 | 0.057 | -0.066 | 0.008 | -0.006 | 0.025 | 0.001 |
| RCC1 isoform 2 (UniProt P18754) | 0.418 (active) | -0.032 | 0.13 | -0.04 | 0.158 | -0.1 | -0.002 | 0.154 | -0.008 | -0.007 | 0.013 | 0.002 | 0.069 | -0.137 | -0.159 | 0 | 0.139 | -0.004 | -0.112 | 0.296 |
| RPS9 (UniProt P46781) | -0.075 | 0.02 | -0.401 | 0.278 | -0.146 | 0.188 | 0.055 | 0.024 | 0.174 | -0.04 | 0.318 | -0.001 | 0.003 | 0.206 | 0.106 | -0.035 | -0.176 | -0.088 | 0.067 | -0.09 |
| SF3B5 (UniProt Q9BWJ5) | 0.027 | -0.012 | 0.176 |  | 0.358 | 0.087 | -0.152 | 0.002 | -0.089 |  | -0.115 | -0.056 | 0.029 | 0.008 | -0.189 | -0.064 |  |  | -0.018 | -0.043 |
| RRS1 (UniProt Q15050) | -0.022 | 0 | -0.365 | 0.304 | -0.181 | 0.089 | 0.094 | -0.034 | 0.235 | 0.019 | 0.121 | -0.125 | -0.024 | 0.073 | 0.161 | 0.267 | -0.431 | -0.165 | 0.105 | -0.226 |
| ROCK1 (UniProt Q13464) | 0.016 | -0.017 | 0.042 |  | -0.019 | -0.025 | 0.015 | 0.027 | -0.025 | -0.069 | -0.017 | -0.006 | -0.03 | 0.007 | -0.028 | 0.034 | -0.006 | 0.01 | -0.037 | 0.062 |
| RAPGEF4 (UniProt Q8WZA2) | 0.115 | 0.051 | 0.04 | -0.061 | 0.07 |  | -0.107 | -0.139 | 0.097 |  | -0.075 |  |  |  | 0.088 |  | 0.201 |  |  | 0.038 |
| SCO2 (UniProt O43819) | 0.062 | -0.106 | 0.05 | -0.016 | 0.14 | 0.026 | 0 | 0.061 | -0.031 | -0.134 | -0.058 | -0.014 |  |  | -0.042 |  | 0.107 | 0.039 | 0.014 | -0.035 |
| SDHAF4 (UniProt Q5VUM1) | 0.033 | -0.047 | 0.153 | 0.181 | 0.003 |  | 0 | -0.038 | 0.091 |  | -0.078 |  | -0.043 | -0.003 | 0.034 | 0.056 | 0.077 |  | -0.041 | 0.03 |
| RBBP6 (UniProt Q7Z6E9) | -0.117 | -0.158 | -0.036 | 0.072 |  | -0.066 | 0.03 |  | 0.012 | 0.168 | -0.018 | -0.004 | 0 | -0.031 |  | -0.003 | 0.003 | -0.01 | -0.058 | -0.171 |
| SHROOM2 (UniProt Q13796) | 0.093 | 0.005 | 0.013 | -0.099 | 0.059 | 0.397 | -0.195 | -0.233 | 0.008 |  | -0.091 | -0.02 | 0.082 | 0.011 | 0.166 | -0.043 | 0.163 |  | -0.022 | 0.258 |
| RABGAP1L isoform 5 (UniProt Q5R372) | 0.071 | 0.003 | 0.022 | 0.046 | 0.008 |  | -0.121 | -0.015 | -0.073 |  | -0.031 |  | 0.112 | -0.003 | -0.054 | -0.047 | -0.002 |  | 0.073 | 0.036 |
| RBM25 (UniProt P49756) | -0.071 | -0.052 | 0.09 | -0.01 | 0.037 | -0.166 | -0.012 | -0.074 | 0.057 | -0.049 | -0.067 | -0.066 | -0.012 | -0.03 | -0.049 | -0.129 | -0.044 | -0.096 | 0.068 | 0.049 |
| RAD50, A0A494C0Y7 | 0.029 | -0.024 |  | 0.204 | 0.067 | 0.021 | -0.042 | 0.054 | 0.034 | -0.054 | -0.022 | -0.249 |  |  | 0.028 |  | -0.012 | 0.016 | 0.058 | 0.167 |
| RNF185 (UniProt Q96GF1) |  |  |  | -0.036 |  | 0.104 | -0.112 |  |  | -0.024 | 0.189 | -0.037 | -0.027 | -0.001 |  | -0.022 | 0.089 | 0.218 | 0.045 | 0.057 |
| SDC3 (UniProt O75056) | -0.047 |  | 0.057 | 0.151 | 0.11 | -0.193 | -0.131 | -0.19 |  |  |  | 0.419 | -0.004 | 0.07 | 0.073 | -0.036 | -0.019 |  |  |  |
| RPS3 (UniProt E9PJN9) |  |  |  |  | 0.102 | -0.017 | -0.215 | 0.148 |  | -0.224 |  | 0.076 |  |  | -0.207 |  |  | -0.159 |  |  |

Source: the supplement of paper PMC10849652
